# Reference: article PMC7862700, “An all-to-all approach to the identification of sequence-specific readers for epigenetic DNA modifications on cytosine”
# Columns and labels:
# Assay in all cases: DAPPL (digital affinity profiling via proximity ligation, sequencing); 10 mM Tris-HCl pH 7.5, 50 mM NaCl, 1 mM DTT, 4% glycerol, room temperature, 30 min; GST-TFs on glutathione beads, 16-mer random dsDNA library, 0.1% formaldehyde crosslink after washing; high values mean tight binding
# Conditions in all cases: protein: recombinant; tags: N-terminal GST; dsDNA, one strand shown
# ETV2 = target: T1, ETV2 (Homo sapiens, UniProt O00321 1-342)
# T1 sequence: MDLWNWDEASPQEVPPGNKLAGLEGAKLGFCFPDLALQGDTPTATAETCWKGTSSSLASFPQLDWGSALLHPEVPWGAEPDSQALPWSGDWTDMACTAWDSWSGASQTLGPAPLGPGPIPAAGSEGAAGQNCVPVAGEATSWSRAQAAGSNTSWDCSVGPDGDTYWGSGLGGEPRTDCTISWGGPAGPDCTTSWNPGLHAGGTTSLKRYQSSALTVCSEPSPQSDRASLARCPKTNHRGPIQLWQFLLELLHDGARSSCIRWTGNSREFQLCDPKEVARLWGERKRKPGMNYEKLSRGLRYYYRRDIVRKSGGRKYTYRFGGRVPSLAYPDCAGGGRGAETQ
# Procedure, shortened: (§1)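 A tag-only sample was pooled with DNA-barcoded human transcription factors that had been expressed in yeast as GST fusions and captured on glutathione beads. The pools were incubated for 30 min at room temperature with 200 nmole of a random double-stranded 16-mer DNA library in Tris/NaCl/DTT/glycerol buffer, then washed, crosslinked with 0.1% formaldehyde, proximity-ligated (BsaI/T4 ligase, 1 h, 37 °C), PCR-amplified and sequenced on an Illumina NextSeq500. Binding signal is each hexamer's read frequency for a factor divided by its frequency for the tag-only sample.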
# ELF3 = target: T2, ELF3 (Homo sapiens, UniProt P78545 1-371)
# T2 sequence: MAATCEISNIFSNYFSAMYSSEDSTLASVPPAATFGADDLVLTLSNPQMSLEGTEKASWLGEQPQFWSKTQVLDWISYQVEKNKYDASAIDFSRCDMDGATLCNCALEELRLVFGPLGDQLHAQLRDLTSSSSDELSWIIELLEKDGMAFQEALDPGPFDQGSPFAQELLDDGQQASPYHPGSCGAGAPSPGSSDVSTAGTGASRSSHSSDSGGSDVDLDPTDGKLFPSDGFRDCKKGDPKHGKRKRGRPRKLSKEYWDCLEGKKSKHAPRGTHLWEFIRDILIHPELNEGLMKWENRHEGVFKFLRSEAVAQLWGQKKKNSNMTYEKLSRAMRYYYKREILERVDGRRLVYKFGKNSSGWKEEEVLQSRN
# Procedure, shortened: as §1
# ETV1 = ETV1 (Homo sapiens, UniProt P50549 1-477)
# Chain of ETV1 (P50549 whole entry): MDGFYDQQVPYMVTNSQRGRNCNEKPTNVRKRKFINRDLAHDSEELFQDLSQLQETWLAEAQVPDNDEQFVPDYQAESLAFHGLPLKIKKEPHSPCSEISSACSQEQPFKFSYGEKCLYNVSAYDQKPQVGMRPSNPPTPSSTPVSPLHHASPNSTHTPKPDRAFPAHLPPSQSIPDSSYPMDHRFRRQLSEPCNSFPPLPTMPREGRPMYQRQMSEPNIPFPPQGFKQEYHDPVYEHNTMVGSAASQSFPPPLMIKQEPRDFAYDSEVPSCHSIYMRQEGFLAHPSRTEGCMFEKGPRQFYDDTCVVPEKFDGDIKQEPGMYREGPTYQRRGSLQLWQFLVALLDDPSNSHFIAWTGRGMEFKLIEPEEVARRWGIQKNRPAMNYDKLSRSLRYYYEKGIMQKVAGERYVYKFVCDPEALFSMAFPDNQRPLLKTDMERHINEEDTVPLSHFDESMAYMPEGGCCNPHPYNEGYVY
# Procedure, shortened: as §1
# ERF = target: T3, ERF (Homo sapiens, UniProt P50548 1-548)
# T3 sequence: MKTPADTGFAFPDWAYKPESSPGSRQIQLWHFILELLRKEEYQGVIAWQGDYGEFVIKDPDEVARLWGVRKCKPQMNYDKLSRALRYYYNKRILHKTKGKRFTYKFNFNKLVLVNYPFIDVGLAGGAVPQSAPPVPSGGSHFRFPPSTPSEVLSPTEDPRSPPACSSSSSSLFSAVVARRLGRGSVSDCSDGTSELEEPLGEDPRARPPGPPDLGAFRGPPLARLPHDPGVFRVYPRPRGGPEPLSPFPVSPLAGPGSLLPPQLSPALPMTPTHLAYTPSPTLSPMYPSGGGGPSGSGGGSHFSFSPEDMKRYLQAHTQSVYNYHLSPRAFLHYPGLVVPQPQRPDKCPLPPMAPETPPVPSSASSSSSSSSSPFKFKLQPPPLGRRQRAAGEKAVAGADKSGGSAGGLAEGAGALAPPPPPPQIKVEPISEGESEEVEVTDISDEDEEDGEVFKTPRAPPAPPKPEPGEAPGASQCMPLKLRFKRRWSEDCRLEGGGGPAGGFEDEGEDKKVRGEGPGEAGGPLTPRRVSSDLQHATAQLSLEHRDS
# Procedure, shortened: as §1
# ETV3L = target: T4, ETV3L (Homo sapiens, UniProt Q6ZN32 1-361)
# T4 sequence: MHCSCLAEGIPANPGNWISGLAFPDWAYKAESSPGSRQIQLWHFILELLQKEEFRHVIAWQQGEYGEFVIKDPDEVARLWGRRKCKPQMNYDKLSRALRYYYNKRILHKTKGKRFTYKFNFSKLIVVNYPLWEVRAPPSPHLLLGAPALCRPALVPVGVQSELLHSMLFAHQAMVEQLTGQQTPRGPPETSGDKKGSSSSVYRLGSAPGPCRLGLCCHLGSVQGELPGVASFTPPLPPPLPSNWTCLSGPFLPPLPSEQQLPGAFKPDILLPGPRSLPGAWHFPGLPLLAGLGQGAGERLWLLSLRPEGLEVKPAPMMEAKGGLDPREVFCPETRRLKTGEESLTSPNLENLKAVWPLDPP
# Procedure, shortened: as §1
# ETS2 = target: T5, ETS2 (Homo sapiens, UniProt P15036 1-469)
# T5 sequence: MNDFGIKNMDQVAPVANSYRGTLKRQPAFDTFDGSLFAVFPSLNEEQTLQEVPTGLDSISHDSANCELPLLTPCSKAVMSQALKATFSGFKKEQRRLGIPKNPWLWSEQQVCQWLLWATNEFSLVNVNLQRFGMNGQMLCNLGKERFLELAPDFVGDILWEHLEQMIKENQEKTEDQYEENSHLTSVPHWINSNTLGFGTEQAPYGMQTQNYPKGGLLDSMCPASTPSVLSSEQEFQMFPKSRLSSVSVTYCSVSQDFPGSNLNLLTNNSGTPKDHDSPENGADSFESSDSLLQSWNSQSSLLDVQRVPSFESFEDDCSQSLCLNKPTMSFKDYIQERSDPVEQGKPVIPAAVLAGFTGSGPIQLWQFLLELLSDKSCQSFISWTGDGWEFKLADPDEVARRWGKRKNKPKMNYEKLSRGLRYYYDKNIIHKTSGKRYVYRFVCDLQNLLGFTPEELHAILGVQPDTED
# Procedure, shortened: as §1
# SPDEF = target: T6, SPDEF (Homo sapiens, UniProt O95238 1-335)
# T6 sequence: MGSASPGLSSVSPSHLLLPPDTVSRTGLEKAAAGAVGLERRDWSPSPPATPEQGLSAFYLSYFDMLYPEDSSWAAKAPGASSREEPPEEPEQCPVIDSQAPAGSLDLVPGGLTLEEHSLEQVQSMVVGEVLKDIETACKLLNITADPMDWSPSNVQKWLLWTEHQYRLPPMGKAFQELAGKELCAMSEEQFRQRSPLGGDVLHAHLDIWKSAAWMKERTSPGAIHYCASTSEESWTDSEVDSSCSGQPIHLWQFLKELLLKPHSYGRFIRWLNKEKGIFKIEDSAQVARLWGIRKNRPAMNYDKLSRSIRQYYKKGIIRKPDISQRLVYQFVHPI
# Procedure, shortened: as §1
# ETV7 = target: T7, ETV7 (Homo sapiens, UniProt Q9Y603 1-341)
# T7 sequence: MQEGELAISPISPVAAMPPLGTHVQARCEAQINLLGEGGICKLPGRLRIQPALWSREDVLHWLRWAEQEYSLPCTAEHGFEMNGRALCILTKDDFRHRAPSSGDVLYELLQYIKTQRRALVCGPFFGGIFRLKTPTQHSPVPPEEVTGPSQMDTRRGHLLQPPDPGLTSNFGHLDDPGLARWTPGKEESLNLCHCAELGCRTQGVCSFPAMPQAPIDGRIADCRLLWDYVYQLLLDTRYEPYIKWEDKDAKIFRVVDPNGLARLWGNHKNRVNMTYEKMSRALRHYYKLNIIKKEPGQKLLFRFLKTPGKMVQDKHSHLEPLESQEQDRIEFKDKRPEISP
# Procedure, shortened: as §1
# ETV3 = target: T8, ETV3 (Homo sapiens, UniProt P41162-2 1-143)
# T8 sequence: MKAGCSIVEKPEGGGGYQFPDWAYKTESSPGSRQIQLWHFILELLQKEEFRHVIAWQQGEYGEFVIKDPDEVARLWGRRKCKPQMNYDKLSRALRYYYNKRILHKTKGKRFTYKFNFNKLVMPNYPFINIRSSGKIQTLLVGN
# Procedure, shortened: as §1
# ETV6 = ETV6 (Homo sapiens, UniProt P41212 1-452)
# Chain of ETV6 (P41212 whole entry): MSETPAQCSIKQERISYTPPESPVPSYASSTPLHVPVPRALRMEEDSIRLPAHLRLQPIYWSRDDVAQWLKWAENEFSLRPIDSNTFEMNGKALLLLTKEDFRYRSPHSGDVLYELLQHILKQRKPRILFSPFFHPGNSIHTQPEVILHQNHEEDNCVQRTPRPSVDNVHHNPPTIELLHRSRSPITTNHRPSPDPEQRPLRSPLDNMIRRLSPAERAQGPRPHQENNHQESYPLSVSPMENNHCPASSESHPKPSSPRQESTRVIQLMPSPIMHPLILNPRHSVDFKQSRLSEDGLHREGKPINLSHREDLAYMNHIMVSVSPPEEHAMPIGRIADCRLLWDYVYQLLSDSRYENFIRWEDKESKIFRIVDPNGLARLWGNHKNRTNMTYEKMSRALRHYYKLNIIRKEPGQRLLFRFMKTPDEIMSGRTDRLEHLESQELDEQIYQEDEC
# Procedure, shortened: as §1
sequence,measurement,setting,value
CATTGT,binding signal,ETV2,"1.11 fold enrichment (6-mer frequency, TF over GST control)"
same,binding signal,ELF3,"1.02 fold enrichment (6-mer frequency, TF over GST control)"
same,binding signal,ETV1,"1.14 fold enrichment (6-mer frequency, TF over GST control)"
same,binding signal,ERF,"1.12 fold enrichment (6-mer frequency, TF over GST control)"
same,binding signal,ETV3L,"1.19 fold enrichment (6-mer frequency, TF over GST control)"
same,binding signal,ETS2,"1.07 fold enrichment (6-mer frequency, TF over GST control)"
same,binding signal,SPDEF,"1.11 fold enrichment (6-mer frequency, TF over GST control)"
same,binding signal,ETV7,"1.11 fold enrichment (6-mer frequency, TF over GST control)"
same,binding signal,ETV3,"1.16 fold enrichment (6-mer frequency, TF over GST control)"
same,binding signal,ETV6,"1.15 fold enrichment (6-mer frequency, TF over GST control)"
